Reference: PubChem BioAssay (Tox21)
Where “and” joins values, the source holds several entries; their conditions need not be identical. Equal entries are not always repeated. Inconclusive results are not listed. Where a call stands in place of a potency, no number is given. Some structures have more than one record in an assay (separate samples or runs), and their calls can disagree. Calls of active or inactive are those of the source. Unless noted, calls come from the whole dose curve; as a rule, active = well fitted curve in the direction sought with a large enough effect in the repeat runs; inconclusive = weak or mixed curves; inactive = no such curve, though single readings can be large; an effect the other way counts as inactive or inconclusive.

Assays:
[1] = qHTS assay to identify small molecule antagonists of the glucocorticoid receptor (GR) signaling pathway - cell viability counter screen (AID 720693); note: nearly all actives have a fitted effect of over 55% in size; note: potency is the fitted concentration of half-maximal effect
[2] = qHTS assay for identifying genotoxic compounds that show differential cytotoxicity against isogenic chicken DT40 cell lines with known DNA damage response pathways - wild type cell line (AID 743012); note: nearly all actives have a fitted effect of over 60% in size; note: potency is the fitted concentration of half-maximal effect
Method in brief: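 First, wild type DT40 cells were plated at 300 per well and equilibrated about 0.5 h at 37 C/5% CO2. Next, compounds in DMSO were added and exposure lasted 40 h. Finally, CellTiter-Glo was added for 30 min at room temperature and luminescence recorded.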

[3] = qHTS assay for identifying genotoxic compounds that show differential cytotoxicity against isogenic chicken DT40 cell lines with known DNA damage response pathways - Rev3 mutant cell line (AID 743014); note: nearly all actives have a fitted effect of over 55% in size; note: potency is the fitted concentration of half-maximal effect
[4] = qHTS assay for identifying genotoxic compounds that show differential cytotoxicity against isogenic chicken DT40 cell lines with known DNA damage response pathways - Rad54/Ku70 mutant cell line (AID 743015); note: nearly all actives have a fitted effect of over 60% in size; note: potency is the fitted concentration of half-maximal effect
[5] = qHTS assay to identify small molecule antagonists of the androgen receptor (AR) signaling pathway - cell viability counter screen (AID 743033; note: nearly all actives have a fitted effect of over 45% in size; note: potency is the fitted concentration of half-maximal effect)
[6] = qHTS assay to identify small molecule antagonists of the androgen receptor (AR) signaling pathway using the MDA cell line - cell viability counter screen (AID 743041; note: nearly all actives have a fitted effect of over 45% in size; note: potency is the fitted concentration of half-maximal effect)
Method in brief: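 MDA-kb2 AR-luc human breast carcinoma cells (MMTV-luciferase, AR/GR responsive) were treated with compounds plus R1881 agonist for 16 h at 37 °C. Viability was read as CellTiter-Fluor fluorescence in the same wells as the reporter assay.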

[7] = molecular target: Androgen receptor (Homo sapiens) (UniProt P10275); assay: qHTS assay to identify small molecule antagonists of the androgen receptor (AR) signaling pathway (AID 743035; active = well fitted inhibition curve with a large enough effect in the signal ratio in the repeat runs, not every such curve was filed as active; the % refers to the signal ratio; note: potency is the fitted concentration of half-maximal effect)
Method in brief: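 Beta-lactamase FRET read (2 h RT incubation with LiveBLAzer B/G) following 16 h of compound plus R1881 treatment of AR-UAS-bla HEK293 cells, which had been pre-incubated 4 h at 37C.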

[8] = molecular target: Androgen receptor (Homo sapiens) (UniProt P10275); assay: qHTS assay to identify small molecule agonists of the androgen receptor (AR) signaling pathway (AID 743036; active = well fitted activation curve with a large enough effect in the signal ratio in the repeat runs, with a control signal flat, not every such curve was filed as active; the % refers to the signal ratio)
Method in brief: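 Screening used 2,000 AR-bla HEK293 cells per well, treated 16 h at 37C with test compounds in DMSO alongside positive and DMSO-only controls; beta-lactamase activity was then read by LiveBLAzer B/G FRET fluorescence after 2 h at room temperature.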

[9] = molecular target: Androgen receptor (Homo sapiens) (UniProt P10275); assay: qHTS assay to identify small molecule agonists of the androgen receptor (AR) signaling pathway using the MDA cell line (AID 743040; note: nearly all actives have a fitted effect of over 20% in size)
Method in brief: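 MDA-kb2 breast carcinoma cells stably carrying an MMTV-driven luciferase reporter (AR- and GR-responsive) were seeded and held 5 h at 37C, 0% CO2, then exposed to compounds in DMSO for 16 h. Luminescence was read 30 min after ONE-Glo addition.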

[10] = molecular target: Androgen receptor (Homo sapiens) (UniProt P10275); assay: qHTS assay to identify small molecule antagonists of the androgen receptor (AR) signaling pathway using the MDA cell line (AID 743042; note: nearly all actives have a fitted effect of over 55% in size)
Method in brief: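 MDA-kb2 cells (human breast carcinoma, stably carrying an MMTV-luciferase reporter responsive to AR and GR) were plated at 3,000 cells/well and preincubated 5 hr at 37C, then given compound plus R1881 agonist for 16 h. ONE-Glo luminescence was read.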

Sequence of Androgen receptor (Homo sapiens) (P10275 whole entry, looked up): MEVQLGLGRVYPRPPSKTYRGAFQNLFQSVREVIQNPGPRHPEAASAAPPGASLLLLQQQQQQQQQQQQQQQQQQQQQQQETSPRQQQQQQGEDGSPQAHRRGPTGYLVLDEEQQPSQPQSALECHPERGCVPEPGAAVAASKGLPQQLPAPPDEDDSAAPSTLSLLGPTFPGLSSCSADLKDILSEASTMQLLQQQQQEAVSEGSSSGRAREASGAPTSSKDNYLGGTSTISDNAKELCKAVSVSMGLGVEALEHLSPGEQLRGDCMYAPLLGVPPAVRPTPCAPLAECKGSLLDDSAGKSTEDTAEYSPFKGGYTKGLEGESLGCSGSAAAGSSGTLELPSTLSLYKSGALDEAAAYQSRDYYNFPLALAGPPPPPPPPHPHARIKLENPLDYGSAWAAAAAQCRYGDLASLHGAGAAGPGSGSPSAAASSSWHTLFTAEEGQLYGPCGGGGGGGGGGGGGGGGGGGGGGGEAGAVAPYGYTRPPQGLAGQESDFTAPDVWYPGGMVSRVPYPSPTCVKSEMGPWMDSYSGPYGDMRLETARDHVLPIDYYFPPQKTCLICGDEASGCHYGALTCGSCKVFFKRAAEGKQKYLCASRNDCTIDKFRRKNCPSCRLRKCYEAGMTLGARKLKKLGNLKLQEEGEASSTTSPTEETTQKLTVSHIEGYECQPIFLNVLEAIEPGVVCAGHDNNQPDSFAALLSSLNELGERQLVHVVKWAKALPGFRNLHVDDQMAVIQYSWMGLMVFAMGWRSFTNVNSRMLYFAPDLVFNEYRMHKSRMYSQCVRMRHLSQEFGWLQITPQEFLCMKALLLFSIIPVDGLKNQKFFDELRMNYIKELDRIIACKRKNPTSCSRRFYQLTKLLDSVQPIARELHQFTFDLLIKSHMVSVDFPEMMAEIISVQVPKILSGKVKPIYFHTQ

Structure (SMILES)	Potency [1]	Potency [2]	Potency [3]	Potency [4]	Potency [5]	Potency [6]	Potency [7]	Potency [8]	outcome [9]	Potency [10]	activity, negative = cytotoxicity [3]
CC(C)(c1cc(Br)c(OCC(Br)CBr)c(Br)c1)c1cc(Br)c(OCC(Br)CBr)c(Br)c1 (centres undefined)	inactive	inactive	inactive	inactive	inactive	inactive					
Cc1cc(-c2ccc(N=Nc3cc(S(=O)(=O)O)c4ccccc4c3N)c(C)c2)ccc1N=Nc1cc(S(=O)(=O)O)c2ccccc2c1N	inactive	0.548 µM (active)	0.388 µM (active)	0.346 µM (active)							
C=CC(C)(CCC=C(C)C)OC=O (centres undefined)	inactive	inactive	24.3 µM (active)	54.5 µM (active)	inactive	inactive					
[Cu+]	inactive	54.5 µM (active)	54.5 µM (active)	30.6 µM (active)	inactive						
O=C(O)Cc1ccccc1Nc1c(Cl)cccc1Cl	inactive	inactive	inactive and 61.1 µM (active)	inactive and 68.6 µM (active)	inactive	inactive	inactive	inactive	inactive	inactive	
CCOC(=O)c1ccc(C2CCC(NC[C@H](O)COc3ccc(O)c(NS(C)(=O)=O)c3)CC2)cc1 (some centres undefined)	inactive	0.356 µM (active)	0.1 µM (active)	0.113 µM (active)	45.2 µM (active)	inactive					
CCCCCCCCCCOC(=O)c1ccccc1C(=O)OCCCCCCCC	inactive	inactive	inactive	inactive	inactive	inactive		inactive	inactive	inactive	
CCCCCCC1CCCC(=O)O1 (centres undefined)	inactive	inactive	inactive	inactive	inactive						
O=C(O)c1cc(-c2ccc(F)cc2F)ccc1O	inactive	inactive	inactive	inactive	inactive						
Sc1nc2ccccc2s1	inactive										
CC1(C)CCC[C@]2(C)[C@H]3CCO[C@]3(C)CC[C@@H]12	inactive	inactive	inactive	inactive	inactive						
CC(C)OC(=O)C(O)(CC(=O)O)CC(=O)O	inactive	inactive	inactive	inactive	inactive		inactive	inactive	inactive	inactive	
CCOC(=O)Cn1cccc1-c1nc(-c2ccc(OC)cc2)c(-c2ccc(OC)cc2)s1	inactive	inactive	inactive	inactive	inactive	inactive	inactive		inactive	inactive	
COc1cc2nc(N3CCN(C(=O)c4ccco4)CC3)nc(N)c2cc1OC	inactive	10.6 µM (active)	13.3 µM (active)	13.3 µM (active)							
CC(CO)Oc1ccccc1 (centres undefined)	inactive	inactive	inactive	inactive	inactive	inactive	inactive	inactive	inactive	inactive	
NC(=S)NC(N)=S	inactive	61.1 µM (active)	61.1 µM (active)	68.6 µM (active)	inactive	inactive	inactive	inactive	inactive	inactive	
COc1ccc(NC(=O)CC(C)=O)cc1	inactive	inactive	inactive	inactive	inactive						
Clc1sc(Cl)c(Cl)c1Cl	inactive	inactive	inactive	inactive	inactive	inactive	inactive	inactive	inactive	inactive	
Cc1ccc(O)c(N)c1	inactive	54.5 µM (active)	54.5 µM (active)	61.2 µM (active)	inactive						
CCCCOC(=O)CC	inactive	inactive	inactive	inactive	inactive						
OC[C@H]1O[C@H](O[C@H]2O[C@H](CO)[C@@H](O)[C@H](O)[C@H]2O)[C@H](O)[C@@H](O)[C@@H]1O	inactive	inactive	inactive	inactive	inactive	inactive	inactive		inactive	inactive	
Cc1ccc(C)cc1	inactive	inactive	inactive	inactive	inactive	inactive	inactive	inactive	inactive	inactive	
CC(=O)c1ccc(C(C)=O)cc1	inactive	inactive	inactive	inactive	inactive	inactive	inactive	inactive	inactive	inactive	
CCCCCCCCCCCCOC(=O)c1ccc(O)cc1	24.7 µM (active)	inactive	inactive	inactive	inactive	inactive	inactive			inactive	
O[C@@H]([C@H](O)[C@H](O)CBr)[C@H](O)CBr	inactive	inactive	inactive	inactive	inactive						
O=C(O)c1cc(O)c2ccccc2c1O	inactive	6.11 µM (active)	5.45 µM (active)	6.11 µM (active)	inactive						

Structure (SMILES)	Potency [1]	Potency [2]	Potency [3]	Potency [4]	Potency [5]	Potency [6]	Potency [7]	Potency [8]	outcome [9]	Potency [10]	activity, negative = cytotoxicity [3]
Nc1cc(Cl)c(O)c(Cl)c1	inactive	10.9 µM (active)	15.4 µM (active)	24.3 µM (active)	inactive				inactive	inactive	
OC/C=C/CO	inactive	inactive	inactive	inactive	inactive						
OC[C@@H](O)[C@@H](O)CO	inactive	inactive	inactive	inactive	inactive						
CN(C)Cc1cc(C(C)(C)C)c(O)c(C(C)(C)C)c1	inactive	17.2 µM (active)	17.2 µM (active)								
CC(=O)OCC=C(C)C	inactive	inactive	inactive	inactive	inactive	inactive	inactive	inactive	inactive	inactive	
C/C=C/C=C/COC(=O)C(C)C	inactive	13.7 µM (active)	13.7 µM (active)	17.2 µM (active)	inactive						
OCCN1CCN(CCCN2c3ccccc3Sc3ccc(C(F)(F)F)cc32)CC1	inactive	3.76 µM (active)	1.68 µM (active)	4.22 µM (active)							
O=c1[nH]c2ccccc2n1CCCN1CCN(C(c2ccccc2)c2ccccc2)CC1	inactive	5.96 µM (active)	6.68 µM (active)	8.41 µM (active)	inactive	inactive					
COC(C)=O	inactive	inactive	inactive	inactive	inactive	inactive					
Nc1nc2c(ncn2COCCO)c(=O)[nH]1	inactive	2.54 µM (active)	2.27 µM (active)	4.52 µM (active)	inactive						
O=C(O)c1cccc(C(F)(F)F)c1	inactive	inactive	inactive	inactive	inactive	inactive					
Cc1nc(-c2ccc(Cl)cc2)oc1COC(C)(C)C(=O)O	inactive	inactive	inactive	inactive	inactive	inactive					
COc1c(C)c2c(c(O)c1C/C=C(\C)CCC(=O)OCCN1CCOCC1)C(=O)OC2	inactive	0.531 µM (active)	0.422 µM (active)	0.422 µM (active)		inactive	0.674 µM (active)		inactive	inactive	
CCC(C)n1ncn(-c2ccc(N3CCN(c4ccc(OC[C@H]5CO[C@](Cn6cncn6)(c6ccc(Cl)cc6Cl)O5)cc4)CC3)cc2)c1=O (some centres undefined)	inactive	0.596 µM (active)	0.422 µM (active)	0.596 µM (active)	inactive	inactive					
Clc1ccnc(Cl)n1	inactive	inactive	inactive	inactive	inactive	inactive					
C#C[C@]1(OC(C)=O)CC[C@H]2[C@@H]3CCC4=C[C@@H](OC(C)=O)CC[C@@H]4[C@H]3CC[C@@]21C	inactive	3.76 µM (active) and 6.68 µM (active)	10.6 µM (active) and 16.8 µM (active)	10.6 µM (active) and 11.9 µM (active)	inactive	inactive					
c1ccc(C(O[C@@H]2CCCN(CCc3ccc4c(c3)OCO4)C2)c2ccccc2)cc1	inactive	38.6 µM (active)	30.6 µM (active)	30.6 µM (active)	inactive	inactive					
O=C(O)c1cc(=O)c2ccccc2o1	inactive	inactive	inactive	inactive	inactive	inactive					
CC1(C)CC(O)CC(C)(C)N1	inactive	inactive	inactive	inactive	inactive	inactive					
CC(=O)CC(=O)Nc1ccc(S(=O)(=O)O)cc1	inactive	inactive	inactive	inactive	inactive	inactive					
O=C(O)CN(CCN(CC(=O)O)CC(=O)O)CC(=O)O	inactive	inactive		inactive	inactive	inactive					5.28% [at 3.82 µM] (inactive)
O=C1C(c2[nH]c3ccc(S(=O)(=O)O)cc3c2O)=Nc2ccc(S(=O)(=O)O)cc21	inactive	inactive	inactive	inactive and 30.6 µM (active)	inactive	inactive					
O=C(O)c1ccc2cc(C(=O)O)ccc2c1	inactive	inactive	inactive	inactive	inactive	inactive					
COc1cccc2c1C(=O)c1c(O)c3c(c(O)c1C2=O)C[C@@](O)(C(C)=O)C[C@@H]3O[C@H]1C[C@H](N)[C@H](O)[C@H](C)O1	7.56 µM (active) and 2.2 µM (active)	23.7 nM (active) and 21.8 nM (active)	37.6 nM (active) and 12.3 nM (active)	10.6 nM (active) and 2.4 nM (active)	22 µM (active)	54.8 µM (active)					
C=C(C)c1cccc(C(=C)C)c1	inactive	inactive	inactive	inactive	inactive	inactive					
